# Hits are enriched below; roughly 1.9% of the tested compounds scored in any of these assays.
# APP 5UTR inh – APP translation inhibition. SH-SY5Y APP 5'UTR-luciferase reporter, luminescence. inhibition, % at 2 µM. 190,000 compounds, 0.82% hits;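 active = inhibition above a set limit, derived from the sample mean plus 3 SD, cut at about 45% in these data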
# IEC-6 tox – kills IEC-6 intestinal cells in KLF5 counter-screen; IEC-6 cytotoxicity, luminescence viability; inhibition, % at 5 µM; 290,000 compounds, 0.78% hits; in the data active = inhibition above about 22%
# BaF3 tox – counter-screen for JAK2V617F inhibitors: parental Ba/F3 viability inhibitors; AID 1486; 220,000 compounds, 1.1% hits; CellTiter-Glo ATP luminescence; inhibition, % at 5.6 µM;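 active = inhibition above a per-campaign cutoff, the mean inhibition of all tested compounds plus 3 SD, cut at about 27% in these data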
# KLF5 inhibitor – kruppel-like factor 5 inhibition. DLD-1 KLF5 promoter-luciferase reporter, luminescence. inhibition, % at 5 µM. 290,000 compounds, 0.23% hits. AID 1700;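 active = inhibition above a per-plate limit of that plate's mean compound inhibition plus 3 SD, cut at about 60% in these data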;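 note: higher means less KLF5 promoter-driven luciferase light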
# Ba/F3 V617F tox – loss of viability in JAK2V617F-driven Ba/F3 cells. 220,000 compounds, 1.1% hits. inhibition, % at 5.6 µM. Ba/F3 EpoR-JAK2V617F viability, ATP luminescence. AID 1446;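 active = inhibition above the campaign mean plus 3 SD over all tested compounds, cut at about 24% in these data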;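 note: cytokine-independent growth of Ba/F3 cells driven by EpoR plus mutant JAK2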
# Hits are given with their value; i = inactive; nt = no result given.
SMILES,APP 5UTR inh,IEC-6 tox,BaF3 tox,KLF5 inhibitor,Ba/F3 V617F tox
O=C(Cc1ccc2c(c1)OCCO2)N1CCN(S(=O)(=O)c2cccc(Cl)c2Cl)CC1,i,i,i,i,i
Fc1cccc(NC(=S)NNc2c3ccccc3nc3ccccc23)c1,53.5,i,i,i,i
C/C(=N\NC(=O)c1cccc(N/N=C(\C)c2ccco2)c1)c1ccco1,i,i,i,i,i
CC(Oc1ccccc1F)c1ccnc2nc(/N=C/N(C)C)nn12 (centres undefined),i,i,i,i,i
O=C(Nc1cc(Cl)cc(Cl)c1)C1C2C=CC3(O2)C1C(=O)N(CCCN1CCOCC1)C3C(=O)NC1CCCCC1 (centres undefined),nt,i,nt,i,nt
CCOC(=O)c1cccc(NC(=O)Nc2ccc(OCC)cc2)c1,i,i,i,i,i
COc1ccccc1NC(=O)COC(=O)c1ccccc1OCC(=O)Nc1ccc(SC(F)F)cc1,i,i,i,i,i
Cc1onc(-c2ccccc2Cl)c1C(=O)Nc1ccc(-n2nncc2C(C)(C)C)cc1,i,i,i,i,i
Cc1ccc(CN=C(N)Nc2nc(C)cc(C)n2)cc1,71,48,77,i,81
CCc1ccc(-c2nc(C(N)=O)c3[nH]c(=O)n(-c4ccccc4OC)c3n2)cc1,94.6,i,i,i,i
Cc1cc(C2=NNC(=NC3CC3)SC2)c(C)n1-c1ccccc1,76,i,i,i,i
O=C(N/N=C/c1cccs1)c1cc(C2CC2)nc2ccccc12,i,i,i,i,i
Cc1cc(C)c2cc(C=O)c(Cl)nc2c1,93.2,i,i,i,i
CCc1ccccc1NC(=O)c1ccoc1C,i,i,i,i,i
Cc1cccn2c(=O)c3cc(C#N)c(=N)n(CCN4CCOCC4)c3nc12,46.8,i,i,i,i
O=C(C[N+]1(CC#Cc2ccccc2)CCCCC1)c1ccc(Cl)cc1,i,i,38,i,i
Nc1nc(N)c2cc(Sc3ccc4ccccc4c3)ccc2n1,nt,81,101,i,96
Cn1c(/C=C/c2ccccc2)nc2ccccc21,i,i,i,i,i
COc1ccccc1CN1CCC(n2nccc2NC(=O)c2ccccc2Cl)CC1,nt,i,nt,i,nt
C/C(=N\NC(=S)Nc1ccc(F)cc1)C1CC1,i,i,92,i,i
Nc1nc(Cl)cc(N2CCC(c3cc(-c4ccc(Cl)cc4)n[nH]3)CC2)n1,i,i,44.8,i,47.5
CCOc1ccccc1-n1nnnc1SCC(=O)Nc1cc(C)on1,i,i,39,i,i
Cn1c(N)c(C(=O)COC(=O)CC2CC3CCC2C3)c(=O)n(C)c1=O (centres undefined),i,i,60,i,i
CCN(CC)c1ccc(/C=N/NC(=O)c2ccco2)cc1,49,i,i,i,i
C/C(=N\NC(=O)C(C)Oc1ccc([N+](=O)[O-])cc1)c1ccccn1 (centres undefined),63.1,i,i,i,i
SMILES,APP 5UTR inh,IEC-6 tox,BaF3 tox,KLF5 inhibitor,Ba/F3 V617F tox
CCCCSc1nnc(-c2ccc(C)cc2)n1C,i,i,35.2,i,30.5
Cc1ccc(OC(C)C(=O)O)cc1C (centres undefined),i,i,i,i,i
O=C1c2cccc3c(Cl)ccc(c23)C(=O)N1O,i,21.9,i,i,i
CC[n+]1c(C)cc2c(sc3ccccc32)c1C,i,i,70.7,i,87.7
Cc1cccc(Nc2nnc(SCC(=O)Nc3ncc(C(F)(F)F)cc3Cl)s2)c1C,i,i,i,i,i
O=C(Cn1cnc2ccccc2c1=O)N1CCOCC1,50,i,i,i,i
O=C(CS(=O)c1ccc(C(F)(F)F)cc1[N+](=O)[O-])Oc1ccccc1 (centres undefined),i,i,47.8,i,53.1
COc1ccc(-n2cc(-c3ccc(Br)cc3)[nH]c2=S)cc1,i,i,i,i,i
O=C(Nc1nc(-c2ccccc2)cs1)Nc1ccc(F)cc1F,i,i,i,i,i
O=C(O)C1CSC(c2ccccc2)N1C(=O)c1ccco1 (centres undefined),49.9,i,i,i,i
COc1ccccc1-c1c(-c2ccc(O)cc2O)n[nH]c1C(F)(F)F,nt,i,45,i,48
O=C(Nc1nc(-c2ccccn2)cs1)c1ccc([N+](=O)[O-])o1,nt,i,88.9,i,84.3
COc1cc(NS(=O)(=O)c2ccc(NC(=O)C34CC5CC(CC(C5)C3)C4)cc2)ncn1,i,i,i,i,i
CC(C)CC1CCCCC1OC(=O)C[N+]1(C)CCCCC1 (centres undefined),i,i,62.6,i,56.7
COc1cccc(/C=N/NC(=O)c2ccc(-c3ccccc3)cc2)c1O,i,i,i,i,i
Clc1ccc2[nH]c(-c3ccccc3)cc2c1,i,i,i,i,i
CCC(=O)c1cn(CC(=O)OC)c2ccccc12,68,i,i,i,i
O=C(Oc1cccnc1)c1ccco1,46,i,i,i,i
O=C(c1cccc(Cl)c1)N1CCC(C(=O)N2CCN(Cc3ccccc3)CC2)CC1,nt,i,nt,i,nt
O=C(C[N+]1(CC#Cc2ccccc2)CCOCC1)c1ccc(Cl)cc1,i,i,i,i,i
CCn1c(SCC(=O)NCc2ccccc2)nc2nc3c(cc2c1=O)CCCC3,i,i,i,i,i
Cc1cccc(OCc2nnc(SCC(=O)N3CCCCC3)o2)c1,nt,i,nt,i,nt
COc1cccc(Sc2ccccc2/C=N/NC(N)=O)c1,65,i,i,i,i
CC[n+]1c(/C=C/N(C)c2ccccc2)oc2ccc(Cl)cc21,i,i,59,i,54
COC(=O)CCS(=O)(=O)c1nc(-c2ccccc2)cc(C(F)(F)F)n1,i,i,i,i,i
SMILES,APP 5UTR inh,IEC-6 tox,BaF3 tox,KLF5 inhibitor,Ba/F3 V617F tox
Cc1cc(/C=C(\C#N)C(=O)O)c(C)n1-c1ccc(Br)cc1,nt,i,i,i,i
Cc1cccc(NC(=O)C2c3ccccc3C(=O)N3CCc4ccccc4C23)n1 (centres undefined),i,i,i,i,i
Cc1cc(N2C(=O)C=CC2=O)c([N+](=O)[O-])cc1C,62.2,i,i,i,i
CCn1c(=NC(=O)c2ccc(S(=O)(=O)N3CCOCC3)cc2)sc2cccc(OC)c21,i,i,42,i,35
Clc1ccc(-n2ncc3c(N4CCCCCC4)ncnc32)cc1,i,i,i,i,i
Clc1ccc(-c2c[n+](Cc3ccc(Br)cc3)c3n2CCCCC3)cc1,nt,i,69,i,62
CCOc1cnn(-c2cc(Oc3ccc(C)cc3)ncn2)c(=O)c1Cl,74,i,i,i,i
CCCCNCc1cc(OC)c(OCC(N)=O)cc1Br,i,i,i,i,i
C=CCN(C(=O)Nc1ccc(Cl)cc1)C1CC(=O)N(c2ccc(OC)cc2)C1=O (centres undefined),47,i,i,i,i
Cn1cnnc1SCC(=O)Nc1sc2c(c1C#N)CCCCC2,i,i,i,i,i
CCOC(=O)CS(=O)(=O)c1nc(-c2ccccc2)cc(C(F)(F)F)n1,56.9,27.8,i,i,78.6

# Screens from PubChem BioAssay.
